Measurements taken from PubChem BioAssay (NCI).
Where “and” joins values, the source holds several entries; their conditions need not be identical. Equal values may be shown once. Compounds without any hit were thinned out: in the full panel of roughly 79,000, 15% have a hit. Cut-off read from the data, not from the text of the source: active = growth inhibition above about 70%; inactive = the rest.

Legend:
[1] = NCI Yeast Anticancer Drug Screen. Data for the rad50 strain (AID 155);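 note: 0% = growth of vehicle-only cultures of the same strain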; settings: S. cerevisiae rad50 strain growth inhibition, hits give high values; at 50.0 µM unless noted
Outline: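 Relative growth inhibition (compound vs vehicle) was measured in yeast with a defined repair-gene alteration.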

[2] = NCI Yeast Anticancer Drug Screen. Data for the mec2-1 strain (AID 157); settings: S. cerevisiae mec2-1 strain, hits give high values; at 50.0 µM unless noted
Outline: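 Test agents were screened against the mec2-1 yeast strain, with defined DNA repair or cell cycle alteration. Growth was scored as inhibition against vehicle-only controls.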

[3] = NCI Yeast Anticancer Drug Screen. Data for the sgs1 mgt1 strain (AID 161);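 note: 0% = growth of cultures given vehicle only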; settings: S. cerevisiae sgs1 mgt1 strain, hits give high values; at 50.0 µM unless noted
Outline: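 Mutant yeast exposed to compound; growth scored against vehicle-only wells.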

[4] = NCI Yeast Anticancer Drug Screen. Data for the cln2 rad14 strain (AID 165);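 note: 0% = growth equal to vehicle treated cultures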; settings: S. cerevisiae cln2 rad14 strain, hits give high values; at 50.0 µM unless noted
Outline: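 Growth of compound-exposed yeast (cln2 rad14 genotype) measured and expressed as inhibition relative to vehicle.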

[5] = NCI Yeast Anticancer Drug Screen. Data for the bub3 strain (AID 167); settings: S. cerevisiae bub3 mutant strain, hits give high values; at 50.0 µM unless noted
Outline: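 Screening used yeast with an engineered genetic alteration affecting cell cycle control. Compound-exposed cultures were compared with vehicle cultures, and reduced growth was taken as inhibition.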

[6] = NCI Yeast Anticancer Drug Screen. Data for the mlh1 rad18 strain (AID 175); settings: S. cerevisiae mlh1 rad18 strain growth inhibition, hits give high values; at 50.0 µM unless noted
Outline: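 In this whole-cell yeast screen, a strain with altered DNA damage repair is challenged with compound, and its growth is measured against matched vehicle-treated controls.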

Measured: growth inhibition

COC(=O)C(=O)C(C#N)c1ccccc1Cl (centres undefined)
inactive: [1] 3.45% | [2] -17.2% | [3] 0.35% | [4] 0.5% | [5] -5.75% | [6] 5.15%

CCNC(=O)c1ccccc1S(C)=O (centres undefined)
inactive: [1] -18.8% | [2] -19.3% | [3] -17.9% | [4] -8.25% | [5] -9.15% | [6] -20.1%

CCCCCCCCCCCCCCCCCCCCCCCCCCO
inactive: [1] -16.2% | [2] -10.4% | [3] -13.8% | [4] -8.85% | [5] -1.3% | [6] -7.25%

COc1cccc(/C=C/c2cnc3ccccc3n2)c1OC
inactive: [1] -1.25% | [2] 13.8% | [3] -10.2% | [4] 10.7% | [5] -6.7% | [6] -52.1%

CSc1ccc(NC(=O)Nc2cc(C)ccc2N=Nc2ccc(C)cc2)cc1
inactive: [1] -1.5% | [2] -2.35% | [3] -4.95% | [4] -9.3% | [5] -4.75% | [6] 17.5%

Nc1nc(=O)[nH]c(=O)[nH]1
inactive: [1] -5% | [2] -0.4% | [3] -7.05% | [4] -28.9% | [5] -14.6% | [6] 16.9%

CCc1nnc2c(C)c(C)nc(C)n12
inactive: [1] 21.2% | [2] 1.55% | [3] -16% | [4] -16.1% | [5] 17.2% | [6] 1.6%

O=C(/C(=C/c1ccccc1)c1ccccc1)N1c2ccccc2CC1c1c[nH]c2ccccc12 (centres undefined)
inactive: [1] 17.4% | [2] 15.2% | [3] -10.9% | [4] 19.1% | [5] 3.3% | [6] 23.8%

CC(C)NCC(O)c1ccc(O)c(O)c1 (centres undefined)
inactive: [1] 31.9% and -20.8% | [2] -10.6% and -23.4% | [3] -3.35% and 16.2% | [4] 14.7% and -52% | [5] 18.7% and 27.4% | [6] -0.1% and -4.95%

CCOC(=O)NC(=S)c1ccc[nH]1
inactive: [1] -10.7% | [2] -42.2% | [3] 0.2% | [4] 4.6% | [5] -36.8% | [6] -20.2%

O=C1CCCC2CCCC(=O)N12
inactive: [1] -1.35% | [2] -0.85% | [3] -0.4% | [4] 8.9% | [5] 1% | [6] -9.7%

CCCc1cc(Cl)ccc1OCC(=O)O
inactive: [1] 32.4% | [2] 18.9% | [3] 14.1% | [4] 11.6% | [5] 20.5% | [6] 10.3%

C=C1OC(n2cnc3c(=N)n(O)cnc32)C2OC(C)(C)OC12 (centres undefined)
inactive: [1] -3.6% | [2] 4.75% | [3] 13.2% | [4] -16.4% | [5] 1.9% | [6] -16.5%

C[n+]1cccc(C#N)c1
inactive: [1] 6.55% and 5.2% | [2] 4.6% and -7.45% | [3] -0.95% and 0.4% | [4] -14.8% and -21.6% | [5] 2.3% and -6.65% | [6] -0.5% and 10.1%

CC1C(=O)N(c2ccccc2)NC12CCCc1ccccc12 (centres undefined)
inactive: [1] -15.2% | [2] -7.3% | [3] -34.8% | [4] 16.6% | [5] 25.1% | [6] 27.6%

Cc1ccc([N+](=O)[O-])cc1NS(=O)(=O)c1cc(Cl)c(Cl)cc1Cl
inactive: [1] 19.8% | [2] 36.6% | [3] 49.2% | [4] -8.5% | [5] 1.2% | [6] 61.2%

CC1CC(C)OC(c2ccc(Cl)cc2)O1 (centres undefined)
inactive: [1] 20.8% | [2] 14.5% | [3] 17.2% | [4] -28.8% | [5] -2.15% | [6] 19.1%

O=C(Nc1ccc(F)cc1)c1ccc([N+](=O)[O-])cc1
inactive: [1] 0.5% | [2] -1% | [3] 36.1% | [4] -9.6% | [5] 19% | [6] 8.15%

COc1ccc([N+](=O)[O-])cc1N(C)C
inactive: [1] 19.1% | [2] 17.4% | [3] 13.6% | [4] 9% | [5] -14.2% | [6] 4.55%

CNC(=S)NCOCCOC(C)=O
inactive: [1] 6.75% | [2] 22.1% | [3] 15.2% | [4] -26.9% | [5] 0.75% | [6] 3.45%

CCOC(=O)NC(=O)c1cn(CCOCCOC(=O)NCCCCCCNC(=O)OCCOCCn2cc(C(=O)NC(=O)OCC)c(=O)[nH]c2=O)c(=O)[nH]c1=O
inactive: [1] 5.05% | [2] 24.2% | [3] 25.6% | [4] 20.1% | [5] -6.9% | [6] 29.6%

CN1C(=O)OC2OC(C)(c3ccc(S(=O)(=O)c4ccccc4)cc3)C(=O)CC21 (centres undefined)
inactive: [1] -7.1% | [2] 22.7% | [3] -10.5% | [4] -27% | [5] 5.65% | [6] 2.25%

CC(C)Cc1c(C#N)c(C#N)c(N)n1Cc1ccccc1
inactive: [1] 3.05% | [2] 11.4% | [3] -29% | [4] -12% | [5] -22.1% | [6] -36.4%

Clc1cccc(Cl)c1C1SCc2nc3cc4ccccc4cc3n21 (centres undefined)
inactive: [1] -1.8% | [2] -12.1% | [3] 24.9% | [4] -0.55% | [5] 14% | [6] 14%

CC(=O)Nc1cc(NC(C)=O)c2ccc(=O)[nH]c2c1O
inactive: [1] -2.9% | [2] -3.6% | [3] -3.55% | [4] -8.25% | [5] 15.3% | [6] 5.3%

BrCC(Br)C1OCCCO1 (centres undefined)
inactive: [1] 18.4% | [2] 18.1% | [3] 38.4% | [4] 22.4% | [5] 5.25% | [6] 34.6%

CCOC(=O)CC/C=N/Nc1ccc([N+](=O)[O-])cc1[N+](=O)[O-]
inactive: [1] 20.6% | [2] -14% | [3] 6.7% | [4] -45.5% | [5] 6.55% | [6] 0%

CON(C)C(=O)CNC(=O)OCC1c2ccccc2-c2ccccc21
inactive: [1] 8% | [2] -6.05% | [3] 5.35% | [4] 2.15% | [5] -5% | [6] -29.3%

CC(C)(CO)N=Cc1ccccc1O
inactive: [1] -0.25% | [2] -1.6% | [3] -14.2% | [4] -3.8% | [5] -13.3% | [6] 6.35%

Nc1ccc(N)c2c(O)c3ccccc3c(O)c12
inactive: [1] 5.2% | [2] 11.8% | [3] 12.9% | [4] -1.8% | [5] 1.8% | [6] 22%

O=C1C(CN2CCCC2)CCCC1CN1CCCC1 (centres undefined)
inactive: [1] -3.2% | [2] -29.4% | [3] -40.1% | [4] 2.15% | [5] 7.3% | [6] -10.1%

Cc1cc(C)nc(NS(=O)(=O)c2ccc(NC(=O)c3cccc4c(Nc5ccc(S(=O)(=O)Nc6nc(C)cc(C)n6)cc5)c5ccc(Cl)cc5nc34)cc2)n1
inactive: [1] 27.4% | [2] 35.7% | [3] 24.3% | [4] 33% | [5] 19.6% | [6] 30.7%

Clc1ccc2[nH]c3c(c2c1)CCCC3
inactive: [1] 10.7% | [2] 0.45% | [3] 28.4% | [4] 1.6% | [5] 2.55% | [6] 28.8%

CCc1ccc2nccc(NCCCN(C)C)c2c1[N+](=O)[O-]
inactive: [1] 3.55% | [2] -13.4% | [3] 6.7% | [4] 15.2% | [5] -17.7% | [6] 13.5%

CN1CCC/C1=N\C(=Nc1ccccc1)N1CCCC1
inactive: [1] 7.95% | [2] -1.8% | [3] -6.05% | [4] 12.5% | [5] -4.35% | [6] -9.15%

NC(N)=NS(=O)(=O)c1ccc(N=NC2=C(O)C(c3ccccc3)N(c3ccccc3)C2=O)cc1 (centres undefined)
inactive: [1] 6.35% | [2] 22.1% | [3] 35.5% | [4] 0.3% | [5] 0.45% | [6] 33%

c1ccc2c(c1)/C(=N/c1nccs1)N/C2=N\c1nccs1
inactive: [1] 14.1% | [2] -6.35% | [3] -12.2% | [4] -25.6% | [5] 13.1% | [6] -6.65%

O=C1NC(=S)S/C1=C/C=C/c1ccccc1
inactive: [1] -21.4% | [2] 3.8% | [3] 7.7% | [4] 15.9% | [5] -5.2% | [6] 25.9%

Cc1nc(-c2ccc(Cl)cc2)cn2c1nc1ccccc12
inactive: [1] -5.5% | [2] -0.1% | [3] 8.2% | [4] -15.1% | [5] 47.5% | [6] -10.3%
